Tb PYK inh: T. brucei pyruvate kinase inhibition. Potency, µM (titrated, usually from 76.8 µM), inactives show top-dose activity, negative = inhibition, usual class: inhibitors. Q57TT1. TbPYK enzyme, Kinase-Glo Plus ATP luminescence, 45 min. hit rate 0.12% among 410,000; further: potency means the concentration at half of the fitted maximal effect; on the % scale 0 is the no-effect control and ±100 the full control effect; nearly all actives have a fitted effect of over 50% in size
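Assay buffer: 50 mM TEA pH 7.2, 100 mM KCl, 10 mM MgCl2, 0.05% BSA, 0.01% Tween-20. Pyruvate kinase from T. brucei plus substrate met compound, then ADP (130 uM final). Luminescence was read post 45 min RT.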
Giardia FBPA inh-1: blocks Giardia fructose-bisphosphate aldolase activity. purified Giardia FBPA. Potency, µM (doses to about 59.6 µM), for the others: at the top dose activity, negative = inhibition, usual class: inhibitors. hit rate 0.71% among 290,000. AID 2451; further: potency means the concentration at half of the fitted maximal effect; on the % scale 0 is the no-effect control and ±100 the full control effect; nearly all actives have a fitted effect of over 55% in size
Target sequence (A8B2U2 whole entry, looked up): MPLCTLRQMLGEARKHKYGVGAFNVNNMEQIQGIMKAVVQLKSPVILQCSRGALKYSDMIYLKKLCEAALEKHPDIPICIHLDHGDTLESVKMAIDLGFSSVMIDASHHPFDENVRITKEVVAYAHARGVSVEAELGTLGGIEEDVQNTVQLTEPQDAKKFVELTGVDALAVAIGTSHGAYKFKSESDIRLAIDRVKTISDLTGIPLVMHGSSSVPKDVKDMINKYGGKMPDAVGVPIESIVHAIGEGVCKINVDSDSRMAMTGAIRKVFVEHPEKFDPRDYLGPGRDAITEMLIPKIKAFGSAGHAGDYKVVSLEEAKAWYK
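Giardia FBPA (40 nM reagent) was preincubated 10 min at RT with compound (up to 57.5 uM final), then substrate plus GAPDH/TPI/NAD/arsenate coupling system with diaphorase/resazurin was added; resorufin fluorescence (525/598 nm) was read after 20 min.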
RE007 growth inh: less growth of the S. pombe RE007 Vpr strain; S. pombe RE007 Vpr strain, BacTiter-Glo ATP luminescence, 24 h; Potency, µM (titrated, usually from 92.2 µM), for the others: at the top dose activity change, negative = less growth, most hits filed as inhibitors; hit rate 0.21% among 360,000; AID 651644; active means well fitted falling curve with a large enough effect; inconclusive means small, poorly fitted or top-dose-only effect; inactive means no such curve, though single readings can be large or run the other way; further: potency means the concentration at half of the fitted maximal effect; on the % scale 0 is the no-effect control and ±100 the full control effect; nearly all actives have a fitted effect of over 50% in size
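Fission yeast strain RE007, carrying one chromosomally integrated HIV-1 vpr copy, was seeded at OD 0.01 in PMG+AL medium with 23 nL pinned compound. After 24 h at 30 °C and 99% humidity, viability was read by BacTiter-Glo luminescence.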
LmPK inh: inhibitors of Leishmania mexicana pyruvate kinase; Q27686; purified LmPK, Kinase-Glo ATP luminescence, 1 h; Potency, µM (titrated, usually from 57.5 µM), for inactives: at the top dose activity change, negative = inhibition, most hits filed as inhibitors; hit rate 0.37% among 290,000; AID 1721; further: potency means the concentration at half of the fitted maximal effect; on the % scale 0 is the no-effect control and ±100 the full control effect
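Pyruvate kinase activity monitored as ATP production (luciferase luminescence). Conditions: 0.1 nM enzyme, 0.5 mM PEP, 0.1 mM ADP, 1 h, RT; normalized against uninhibited and no-enzyme wells.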
CHX counter: counter-screen hit for Shiga toxin inhibitors, cycloheximide; cell reporter, cycloheximide protein synthesis inhibition counterscreen; AID 2314; hit rate 12% among 300,000; max response, %; in the data active means max response mostly above about 13%, no sharp cut-off; inactive means mostly below about 14%; further: read at 38.3 µM for the half of the compounds with a filed dose; 0% is about no effect
Shiga inhibitor: inhibitors of Shiga toxin in Vero cells. Vero cells, Shiga toxin protein synthesis inhibition reporter. hit rate 9.2% among 290,000. inhibition, % at 38.7 µM. AID 2315; in the data active means inhibition mostly above about 28%, no sharp cut-off; inactive means mostly below about 43%; further: 0% is about no effect
Giardia growth: inhibitors of Giardia lamblia growth; shares compounds with Giardia FBPA inh-1; Potency, µM (top dose mostly 57.5 µM), inactives show top-dose activity change, negative = inhibition, actives largely listed as inhibitors; hit rate 5% among 1,500; Giardia lamblia trophozoite growth inhibition;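 further: potency means the concentration at half of the fitted maximal effect; trophozoites exposed to compound for 48 h at 37 °C; on the % scale 0 is the no-effect control and ±100 the full control effect; nearly all actives have a fitted effect of over 70% in size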
Mammal cell tox: counter-screen for Giardia aldolase inhibitors: mammalian cell toxicity; shares compounds with Giardia FBPA inh-1; mammalian cell viability counter-screen, qHTS; Potency, µM (titrated, usually from 57.5 µM), inactives show at the top dose viability change, negative = toxicity, usual class: inhibitors; hit rate 4% among 1,500; AID 2786;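 further: Chinese hamster ovary cells used as mammalian cytotoxicity surrogate; viability measured as cellular ATP by luminescence; potency means the concentration at half of the fitted maximal effect; compound exposure lasted 48 h before reading; on the % scale 0 is the no-effect control and ±100 the full control effect; nearly all actives have a fitted effect of over 60% in size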
Giardia FBPA inh-2: confirmation of Giardia fructose-bisphosphate aldolase inhibitors; Potency, µM (titrated, usually from 57.5 µM), without a hit: at the highest dose activity change, negative = inhibition, usual class: inhibitors; purified Giardia aldolase enzyme activity, qHTS; AID 2787; hit rate 5% among 1,500; shares compounds with Giardia FBPA inh-1; further: potency means the concentration at half of the fitted maximal effect; on the % scale 0 is the no-effect control and ±100 the full control effect; nearly all actives have a fitted effect of over 45% in size
Rabbit FBPA inh: rabbit FBP aldolase inhibition by Giardia aldolase hits; AID 2794; Rabbit muscle FBPA enzyme inhibition, selectivity counter-screen; Potency, µM (series often up to 57.5 µM), without a hit: at the top dose activity, negative = inhibition, hits mostly inhibitors; shares compounds with Giardia FBPA inh-1; hit rate 4% among 1,500; further: potency means the concentration at half of the fitted maximal effect; on the % scale 0 is the no-effect control and ±100 the full control effect; nearly all actives have a fitted effect of over 60% in size
Target sequence (P00883 whole entry, looked up): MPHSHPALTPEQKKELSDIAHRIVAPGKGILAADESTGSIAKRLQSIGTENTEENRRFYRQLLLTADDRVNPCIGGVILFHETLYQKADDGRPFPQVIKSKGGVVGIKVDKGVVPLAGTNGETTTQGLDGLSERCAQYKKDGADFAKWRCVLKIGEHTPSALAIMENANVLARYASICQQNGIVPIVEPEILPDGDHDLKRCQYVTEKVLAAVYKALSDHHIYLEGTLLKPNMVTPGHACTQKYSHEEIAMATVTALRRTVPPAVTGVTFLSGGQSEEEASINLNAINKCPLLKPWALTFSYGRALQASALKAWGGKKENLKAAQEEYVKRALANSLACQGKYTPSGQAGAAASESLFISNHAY
GAPDH counter: counter-screen for Giardia aldolase inhibitors: GAPDH coupling enzyme | hit rate 6% among 1,500 | Potency, µM (titrated, usually from 57.5 µM), inactives show at the top dose activity change, negative = inhibition, most hits filed as inhibitors | shares compounds with Giardia FBPA inh-1 | GAPDH coupling enzyme counterscreen, biochemical, qHTS | AID 2795; further: potency means the concentration at half of the fitted maximal effect; on the % scale 0 is the no-effect control and ±100 the full control effect; nearly all actives have a fitted effect of over 55% in size
Starred values were filed as active, the others as inactive; ? = inconclusive; · = no result given; [ ] = another dose, or the depositor's remark. The full list was thinned out, with hits kept by preference. Unless noted, the call rests on the fitted dose curve; in most records, active means well fitted curve in the direction sought with a large enough effect; inconclusive means small, poorly fitted or top-dose-only effect, or another doubt; inactive means no such curve, though single readings can be large; an effect the other way counts as inactive or inconclusive.

SMILES	Tb PYK inh	Giardia FBPA inh-1	RE007 growth inh	LmPK inh	CHX counter	Shiga inhibitor	Giardia growth	Mammal cell tox	Giardia FBPA inh-2	Rabbit FBPA inh	GAPDH counter
CCCNC(=O)C1(C)CCN(C(=O)c2c(Cl)cccc2Cl)C1 (configuration not stated)	5%	·	9%[18.4 µM]	·	·	·	·	·	·	·	·
CN(c1ccccc1)S(=O)(=O)c1cccc(NC(=O)CSc2ncc(C(F)(F)F)cc2Cl)c1	-6%	-1%	6%	-3%	3	3	·	·	·	·	·
CN(Cc1ccccc1)C(=O)Nc1ccc(Cl)cc1	3%	·	9%	·	·	·	·	·	·	·	·
Cn1c(=O)cc(C(=O)N/N=C/c2ccc(F)cc2)[nH]c1=O	-14%	16µM*	-8%	-1%	0	-9	122%	14%	5%	-7%	6%
Nc1c(/C=C2/C=CC(=O)C(O)=C2)c(=O)nc2sc(CC(=O)N3CCCC3)nn12	0%	7.9µM*	7%	4%	6	-9	0%	6%	-18%	?	0%
O=C(O)CN1C(=O)CN=C(c2ccccn2)c2cc(Cl)ccc21	2%	20µM*	1%	-4%	18	14	-15%	-3%	0%	7%	8%
C1CCCCCC(=NNc2nn[nH]n2)CCCCC1	-6%	16µM*	-17%	-1%	0	33	-22%	2%	6%	4%	4%
COCCn1c(C)c(C)c2c(NCCc3ccccc3)ncnc21	25%	28µM*	-3%	2%	25*	67*	-28%	?	1%	1%	12%
CCCC(C)c1nnc(NC(=O)c2cc(C(=O)OC)cc([N+](=O)[O-])c2)s1 (configuration not stated)	?	18µM*	-3%	0%	-1	-13	?	-3%	-17%	2%	6%
O=c1c2c3c(sc2nc(NCCO)n1CCc1ccccc1)CCCCC3	-11%	-8%	8%	3%	10	-15	·	·	·	·	·
COc1cc(Cl)c(S(=O)(=O)N2CCCC2)cc1Cl	-1%	2%	-20%	1%	-5	-3	·	·	·	·	·
CN(Cc1ccccn1)C(=O)c1ccc2nc(Cc3cccc(Cl)c3)oc2c1	-3%	·	-1%	-12%	13	-19	·	·	·	·	·
N#Cc1c(NC(=O)CCC(=O)O)sc2c1CCCC2	-8%	7%	-6%	4%	-3	-13	·	·	·	·	·
CC1=NNC(=O)C1CCC(=O)N/N=C/c1ccco1 (configuration not stated)	-4%	0%	4%	-7%	-4	14	·	·	·	·	·
Cc1ccccc1C(=O)Nc1nnc(-c2ccncc2)o1	-9%	7%	-7%	-8%	7	21	·	·	·	·	·
COc1cc2c(cc1OC)CN(C(=O)CN1CCN(S(=O)(=O)c3ccccc3Br)CC1)CC2	0%	16µM*	-5%	1%	17*	69*	3%	-5%	1%	-5%	9%
Cc1ccc(OCc2n[nH]c(=S)n2-c2ccccc2)cc1C	?	12%	1%	?	6	-16	·	·	·	·	·
Cc1ccc(OCCOCCN2CCCCC2)c([N+](=O)[O-])c1	7%	20µM*	-17%	-2%	-2	-23	28%	-11%	-7%	3%	4%
OC(CNc1ccccc1)Cn1ccc2ccccc21 (configuration not stated)	-12%	18µM*	-12%	1%	-2	4	?	-4%	-4%	1%	4%
O=C(COC(=O)c1cccc([N+](=O)[O-])c1)NCc1cccs1	-1%	2%	14%	1%	6	18	·	·	·	·	·
CCOC(=O)c1c(NC(=O)CN(C)C2CCN(C)CC2)sc(C(=O)Nc2ccccc2)c1C	16%	20µM*	2%	1%	8	10	?	-13%	2%	5%	7%
O=C(O)c1c(C(=O)N2N=C3/C(=C/c4ccccc4)CCCC3C2c2ccccc2)cccc1[N+](=O)[O-] (configuration not stated)	-4%	-4%	3%	-3%	3	-9	·	·	·	·	·
CCOC(=O)c1c(C)[nH]c(C)c1S(=O)(=O)NCC(=O)NCc1ccc(C)cc1	2%	·	·	·	·	·	·	·	·	·	·
O=C(CSc1nc(C(F)(F)F)cc(=O)[nH]1)Nc1cccc2ccccc12	-4%	·	3%	·	·	·	·	·	·	·	·
O=C(Oc1ccccc1)N1CCCC1	2%	12%	-4%	-6%	-3	1	·	·	·	·	·
SMILES	Tb PYK inh	Giardia FBPA inh-1	RE007 growth inh	LmPK inh	CHX counter	Shiga inhibitor	Giardia growth	Mammal cell tox	Giardia FBPA inh-2	Rabbit FBPA inh	GAPDH counter
CO[C@H]1COC(=O)C/C=C\[C@@H](C)COC(=O)[C@@H](CCSC)NC(=O)C/C=C\[C@@H]1C	·	1%[12.9 µM]	·	·	·	·	·	·	·	·	·
COC(=O)c1ccc(-c2n[nH]c(=O)c3ccccc23)cc1	9%	6%	18%	-3%	-2	-7	·	·	·	·	·
NC(=S)N/N=C/c1ncc(C(F)(F)F)cc1Cl	0%	6.3µM*	-9%	3%	0	11	3%[10.4 µM]	?	-18%	4%	?
CCc1nnc(N/N=C/c2ccccc2F)n1N	3%	20µM*	-11%	1%	10	48	71%	-2%	?	-17%	-2%
Cc1nccn1CCOc1ccc(Cl)cc1	-4%	25µM*	5%	-7%	-1	·	-16%[10.4 µM]	11%	0%	2%	8%
NC(N)=[N+]1CCc2ccccc2C1	·	2%	·	·	·	·	·	·	·	·	·
Cc1ccc(C)c(Cn2c(=O)n(C(C)C)c(=O)c3oc4ccccc4c32)c1	1%	·	·	·	·	·	·	·	·	·	·
COc1ccc(CCNC(=O)Cc2c(C)c3ccc(O)c(C)c3oc2=O)cc1OC	-5%	·	·	·	·	·	·	·	·	·	·
C#C[C@]1(O)CC[C@@H]2[C@H]3CCC4=Cc5oncc5C[C@]4(C)[C@@H]3CC[C@@]21C	·	0%[21.7 µM]	·	·	·	·	·	·	·	·	·
